# Experimental data published in the supplement of paper PMC8728848.
# About 410 targets per protein were measured; listed, in parts, are those with the strongest signals and a random draw of the rest.
# What was measured:
# Experiment in all cases: glycan array binding signal (z-score within array); higher = stronger binding
# Settings in all cases: glycan notation: IUPAC condensed, linker removed
# [1] = target: Fuc(a1-2)Gal6S(b1-4)Glc6S
# Outline: (§1)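 Glycan array data were curated from 3228 arrays in the Consortium for Functional Glycomics database and kept only where the protein sequence was available. Glycan names were converted to IUPAC-condensed notation, and columns mapping to the same glycan were averaged. The binding signal is a within-array Z-score, averaged across arrays of the same protein sequence at different concentrations or buffers and across linkers. Negative Z-scores can be read as non-binding.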
# Fuc(a1-2)[Gal(a1-3)]Gal = target: Fuc(a1-2)[Gal(a1-3)]Gal
# Outline: as §1
# [2] = target: Fuc(a1-3)[Gal(b1-4)]GlcNAc
# Outline: as §1
# [3] = target: Gal(a1-3)Gal(b1-3)[Fuc(a1-4)]GlcNAc(b1-2)Man(a1-3)[Gal(a1-3)Gal(b1-3)[Fuc(a1-4)]GlcNAc(b1-2)Man(a1-6)]Man(b1-4)GlcNAc(b1-4)GlcNAc
# Outline: as §1
# [4] = target: Gal(a1-3)Gal(b1-4)[Fuc(a1-3)]GlcNAc(b1-2)Man(a1-3)[Gal(a1-3)Gal(b1-4)[Fuc(a1-3)]GlcNAc(b1-2)Man(a1-6)]Man(b1-4)GlcNAc(b1-4)GlcNAc
# Outline: as §1
# [5] = target: Gal(b1-3)GlcNAc(a1-6)Gal(b1-4)GlcNAc
# Outline: as §1
# [6] = target: Gal(b1-3)[Fuc(a1-4)]GlcNAc(b1-3)Gal(b1-3)[Fuc(a1-4)]GlcNAc
# Outline: as §1
# [7] = target: Gal(b1-4)GalNAc(b1-3)[Fuc(a1-2)]Gal(b1-4)GlcNAc
# Outline: as §1
# Gal(b1-4)GlcNAc = target: Gal(b1-4)GlcNAc
# Outline: as §1
# [8] = target: Gal(b1-4)GlcNAc(b1-2)Man(a1-3)Man(b1-4)GlcNAc(b1-4)GlcNAc
# Outline: as §1
# [9] = target: Gal(b1-4)GlcNAc(b1-2)[Gal(b1-4)GlcNAc(b1-4)]Man(a1-3)[Gal(b1-4)GlcNAc(b1-2)Man(a1-6)]Man(b1-4)GlcNAc(b1-4)GlcNAc
# Outline: as §1
# GlcA(b1-3)GlcNAc = target: GlcA(b1-3)GlcNAc
# Outline: as §1
# [10] = target: GlcNAc(a1-4)Gal(b1-4)GlcNAc(b1-3)Gal(b1-4)[Fuc(a1-3)]GlcNAc(b1-3)Gal(b1-4)[Fuc(a1-3)]GlcNAc
# Outline: as §1
# [11] = target: Man(a1-2)Man(a1-2)Man(a1-3)Man
# Outline: as §1
# [12] = target: Man(a1-2)Man(a1-6)[Man(a1-3)]Man(a1-6)[Man(a1-2)Man(a1-2)Man(a1-3)]Man(b1-4)GlcNAc(b1-4)GlcNAc
# Outline: as §1
# [13] = target: Man(a1-3)[Man(a1-6)]Man(a1-6)[Man(a1-3)]Man(b1-4)GlcNAc(b1-4)GlcNAc
# Outline: as §1
# [14] = target: Neu5Ac(a2-3)Gal(b1-4)[Fuc(a1-3)]GlcNAc(b1-3)GalNAc
# Outline: as §1
# [15] = target: Neu5Ac(a2-3)Gal6S(b1-4)GlcNAc
# Outline: as §1
# [16] = target: Neu5Ac(a2-3)Gal6S(b1-4)[Fuc(a1-3)]GlcNAc
# Outline: as §1
# [17] = target: Neu5Ac(a2-3)[GalNAc(b1-4)]Gal(b1-4)Glc
# Outline: as §1
# Neu5Ac(a2-6)Gal = target: Neu5Ac(a2-6)Gal
# Outline: as §1
# [18] = target: Neu5Ac(a2-6)Gal(b1-4)GlcNAc(b1-3)Gal(b1-4)GlcNAc
# Outline: as §1
# [19] = target: Neu5Ac(a2-6)Gal(b1-4)GlcNAc(b1-3)Gal(b1-4)[Fuc(a1-3)]GlcNAc(b1-3)Gal(b1-4)[Fuc(a1-3)]GlcNAc
# Outline: as §1
# [20] = target: Neu5Ac(a2-6)GlcNAc(b1-4)GlcNAc
# Outline: as §1
# [21] = target: Neu5Ac(a2-8)Neu5Ac(a2-3)Gal(b1-4)Glc
# Outline: as §1
# [22] = target: Neu5Ac9Ac(a2-3)Gal(b1-4)GlcNAc
# Outline: as §1
# Fuc(a1-2)GlcNAc = target: Fuc(a1-2)GlcNAc
# Outline: as §1
# [23] = target: Fuc(a1-2)[GalNAc(a1-3)]Gal(b1-4)Glc
# Outline: as §1
# [24] = target: Gal(a1-3)[Gal(a1-4)]Gal(b1-4)GlcNAc
# Outline: as §1
# [25] = target: Gal(b1-3)[Neu5Ac(b2-6)]GalNAc
# Outline: as §1
# [26] = target: Gal(b1-4)GlcNAc(b1-2)Man(a1-3)[Gal(b1-4)GlcNAc(b1-2)Man(a1-6)]Man(b1-4)GlcNAc(b1-4)GlcNAc
# Outline: as §1
# [27] = target: Gal(b1-4)GlcNAc(b1-3)Gal(b1-4)GlcNAc(b1-3)Gal(b1-4)GlcNAc
# Outline: as §1
# [28] = target: Gal(b1-4)GlcNAc(b1-3)GalNAc
# Outline: as §1
# [29] = target: Gal(b1-4)GlcNAc(b1-3)[Gal(b1-4)GlcNAc(b1-6)]GalNAc
# Outline: as §1
# [30] = target: Gal(b1-4)GlcNAc(b1-6)[Gal(b1-3)]GalNAc
# Outline: as §1
# GalNAc(a1-3)GalNAc = target: GalNAc(a1-3)GalNAc
# Outline: as §1
# [31] = target: GalNAc(b1-3)Gal(a1-4)Gal(b1-4)GlcNAc
# Outline: as §1
# Glc(b1-6)Glc = target: Glc(b1-6)Glc
# Outline: as §1
# [32] = target: GlcNAc(b1-3)Gal(b1-4)GlcNAc
# Outline: as §1
# [33] = target: GlcNAc(b1-4)GlcNAc(b1-4)GlcNAc(b1-4)GlcNAc(b1-4)GlcNAc(b1-4)GlcNAc
# Outline: as §1
# GlcNAc(b1-6)GalNAc = target: GlcNAc(b1-6)GalNAc
# Outline: as §1
# [34] = target: Neu5Ac(a2-3)Gal(b1-4)GlcNAc(b1-3)Gal(b1-4)GlcNAc
# Outline: as §1
# [35] = target: Neu5Ac(a2-3)Gal(b1-4)[Fuc(a1-3)]GlcNAc6S
# Outline: as §1
# Neu5Ac(a2-3)GalNAc = target: Neu5Ac(a2-3)GalNAc
# Outline: as §1
# [36] = target: Neu5Ac(a2-3)GalNAc(b1-4)GlcNAc
# Outline: as §1
# [37] = target: Neu5Ac(a2-8)Neu5Ac(a2-8)Neu5Ac(a2-3)[GalNAc(b1-4)]Gal(b1-4)Glc
# Outline: as §1
# Neu5Gc(a2-3)Gal(b1-4)Glc = target: Neu5Gc(a2-3)Gal(b1-4)Glc
# Outline: as §1
# Neu5Gc(a2-6)GalNAc = target: Neu5Gc(a2-6)GalNAc
# Outline: as §1
binder,measurement,setting,value
"PEB4 (Campylobacter jejuni), A1VYV6 (protein) MKKFSLVAAALIAGVALNVNAATVATVNGKSISDAEVSEFFAPMLRGQDFKTLPDNQKKALIQQYIMQDLILQDAKKQNLEKDPLYTKELDRAKDAILVNVYQEKILNTIKIDAAKVKAFYDQNKDKYVKPARVQAKHILVATEKEAKDIINELKGLKGKELDAKFSELAKEKSIDPGSKNQGGELGWFDQSTMVKPFTDAAFALKNGTITTTPVKTNFGYHVILKENSQAKGQIKFDEVKQGIENGLKFEEFKKVINQKGQDLLNSAKVEYK",glycan array binding signal (z-score),[1],0.571
same,glycan array binding signal (z-score),Fuc(a1-2)[Gal(a1-3)]Gal,-0.517
same,glycan array binding signal (z-score),[2],-0.387
same,glycan array binding signal (z-score),[3],3.83
same,glycan array binding signal (z-score),[4],2.12
same,glycan array binding signal (z-score),[5],2.54
same,glycan array binding signal (z-score),[6],2.99
same,glycan array binding signal (z-score),[7],-0.25
same,glycan array binding signal (z-score),Gal(b1-4)GlcNAc,-0.852
same,glycan array binding signal (z-score),[8],-0.258
same,glycan array binding signal (z-score),[9],2.58
same,glycan array binding signal (z-score),GlcA(b1-3)GlcNAc,0.752
same,glycan array binding signal (z-score),[10],4.35
same,glycan array binding signal (z-score),[11],2.37
same,glycan array binding signal (z-score),[12],0.969
same,glycan array binding signal (z-score),[13],-0.553
same,glycan array binding signal (z-score),[14],5.24
same,glycan array binding signal (z-score),[15],1.6
same,glycan array binding signal (z-score),[16],2.8
same,glycan array binding signal (z-score),[17],-1.19
same,glycan array binding signal (z-score),Neu5Ac(a2-6)Gal,0.075
same,glycan array binding signal (z-score),[18],-0.672
same,glycan array binding signal (z-score),[19],-0.544
same,glycan array binding signal (z-score),[20],-0.701
same,glycan array binding signal (z-score),[21],-0.705
same,glycan array binding signal (z-score),[22],-1.05
"RSVL (Crotalus atrox), P21963 (protein) NNCPLDWLPMNGLCYKIFNQLKTWEDAEMFCRKYKPGCHLASFHRYGESLEIAEYISDYHKGQENVWIGLRDKKKDFSWEWTDRSCTDYLTWDKNQPDHYQNKEFCVELVSLTGYRLWNDQVCESKDAFLCQCKF",glycan array binding signal (z-score),Fuc(a1-2)GlcNAc,-0.364
same,glycan array binding signal (z-score),[23],1.84
same,glycan array binding signal (z-score),[24],5.83
same,glycan array binding signal (z-score),[25],0.952
same,glycan array binding signal (z-score),Gal(b1-4)GlcNAc,0.686
same,glycan array binding signal (z-score),[26],1.49
same,glycan array binding signal (z-score),[27],-0.23
same,glycan array binding signal (z-score),[28],-0.171
same,glycan array binding signal (z-score),[29],5.41
same,glycan array binding signal (z-score),[30],5.05
same,glycan array binding signal (z-score),GalNAc(a1-3)GalNAc,4.76
same,glycan array binding signal (z-score),[31],0.559
same,glycan array binding signal (z-score),Glc(b1-6)Glc,-0.364
same,glycan array binding signal (z-score),[32],-0.369
same,glycan array binding signal (z-score),[33],-0.369
same,glycan array binding signal (z-score),GlcNAc(b1-6)GalNAc,1.02
same,glycan array binding signal (z-score),[11],-0.367
same,glycan array binding signal (z-score),[34],-0.365
same,glycan array binding signal (z-score),[35],-0.345
same,glycan array binding signal (z-score),Neu5Ac(a2-3)GalNAc,-0.367
same,glycan array binding signal (z-score),[36],-0.342
same,glycan array binding signal (z-score),[37],-0.362
same,glycan array binding signal (z-score),Neu5Gc(a2-3)Gal(b1-4)Glc,-0.365
same,glycan array binding signal (z-score),Neu5Gc(a2-6)GalNAc,-0.366
